# In PubChem BioAssay (EPA / NIEHS):
# Results filed as inconclusive are left out. The source made the active and inactive calls. The calls were made as follows, unless noted: active = hit-call score of the fitted dose curve at least 0.9, where 1 is the maximum; inactive = score below 0.9.
# Columns and labels:
# [1] = ATG_PXRE_CIS: Attagene CIS-FACTORIAL HepG2 Assay for human Pregnane X Receptor Element (PXRE) (AID 2282957); details: HepG2 Attagene CIS-FACTORIAL PXRE reporter, mRNA; actives raise or lower the signal
# In short: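 Multiplexed cis-reporter assay in transiently transfected human HepG2 cells; 24 h chemical exposure. Reporter transcripts quantified by RT-PCR with fluorescent labeling and capillary electrophoresis.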
# [2] = ATG_PPRE_CIS: Attagene CIS-FACTORIAL HepG2 Assay for human Peroxisome Proliferator-activated Response Element (PPRE) (AID 2282958); details: HepG2 PPRE cis-element reporter, Attagene transcription factor profiling; actives raise or lower the signal
# In short: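 HepG2, transient MRTU transfection (cis promoter elements, endogenous TFs). 24 h dosing. RNA → oligo(dT) RT → PCR → 6-FAM primer extension → HpaI digest → CE. Bidirectional fit vs DMSO.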
# [3] = ATG_RORE_CIS: Attagene CIS-FACTORIAL HepG2 Assay for human RAR-related Orphan Receptor Element (RORE) (AID 2282959); details: HepG2 Attagene cis-factorial RORE reporter, mRNA; actives raise or lower the signal
# In short: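 Transient MRTU transfection of human HepG2 liver cells (FuGene 6); 24 h compound exposure; TriZol RNA, oligo(dT) RT, PCR, FAM labeling, HpaI cut, CE fragment analysis. DMSO = negative control/baseline.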
# [4] = ATG_Sox_CIS: Attagene CIS-FACTORIAL HepG2 Assay for human SRY-box transcription factor (SOX) (AID 2282960); details: HepG2 Attagene cis-factorial SOX reporter, mRNA; actives raise or lower the signal
# In short: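 Endogenous factor activity in human liver HepG2 cells carrying transfected cis-regulated reporter units. RNA taken 24 h post-dose, reverse-transcribed, PCR-amplified and sized by capillary electrophoresis. Gain or loss of signal fitted relative to DMSO.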
# [5] = target: Transcription factor Sp1 (Homo sapiens) (UniProt P08047); assay: ATG_Sp1_CIS: Attagene CIS-FACTORIAL HepG2 Assay for human Specificity Protein 1 (Sp1) (AID 2282961); details: HepG2 Sp1 cis-reporter transcription, actives raise or lower the signal
# In short: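 Transient MRTU-transfected HepG2, 24 h compound exposure. Total RNA → oligo(dT) RT → PCR of reporter → 6-FAM primer extension → HpaI digest → CE. Endpoint fitted both directions vs DMSO.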
# [6] = ATG_SREBP_CIS: Attagene CIS-FACTORIAL HepG2 Assay for human Sterol Regulatory Element Binding (SREBP) (AID 2282962); details: HepG2 Attagene cis-factorial SREBP reporter, mRNA; actives raise or lower the signal
# In short: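 Transfected HepG2 (cis-regulated reporter library, endogenous TFs) → compound 24 h → total RNA → oligo(dT) RT → reporter-specific PCR → FAM primer extension, HpaI cut → CE fluorescence. Fit bidirectional vs DMSO.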
# [7] = target: Signal transducer and activator of transcription 3 (Homo sapiens) (UniProt P40763); assay: ATG_STAT3_CIS: Attagene CIS-FACTORIAL HepG2 Assay for human Signal Transducer and Activator of Transcription 3 (STAT3) (AID 2282963); details: HepG2, Attagene cis-factorial STAT3 reporter transcription; actives raise or lower the signal
# In short: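 HepG2 cells transiently transfected with cis-element-driven multiple reporter transcription units; after 24 h chemical exposure, reporter mRNA measured by RT-PCR, 6-FAM primer-extension labelling, HpaI digestion and capillary electrophoresis. Bidirectional fitting versus DMSO baseline.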
# [8] = ATG_TA_CIS: Attagene CIS-FACTORIAL HepG2 Assay for human TA Basal Promoter (AID 2282964); details: HepG2 Attagene CIS-factorial TA basal promoter reporter; actives raise or lower the signal
# In short: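 Read-out: fluorescent reporter-transcript fragments resolved by capillary electrophoresis after RT-PCR and HpaI digestion. Source: HepG2 cells carrying transiently transfected multi-reporter cis constructs, treated 24 h. Endpoint fitted bidirectionally relative to DMSO.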
# [9] = ATG_TCF_b_cat_CIS: Attagene CIS-FACTORIAL HepG2 Assay for human T-Cell-Factor with beta-catenin (TCF/b-cat) (AID 2282965); details: HepG2 TCF/beta-catenin cis-reporter transcription, actives raise or lower the signal
# In short: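 In this cis-format system, transfected HepG2 cells report endogenous transcription factor activity. Readout after 24 h exposure is reporter transcript abundance from RT-PCR and capillary electrophoresis, analysed for gain or loss of signal versus DMSO.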
# [10] = ATG_TAL_CIS: Attagene CIS-FACTORIAL HepG2 Assay for human TAL Basal Promoter (AID 2282966); details: HepG2 Attagene cis-factorial TAL promoter reporter; actives raise or lower the signal;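 also: background control endpoint measuring basal TAL promoter reporter mRNA not a specific factor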
# In short: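 Steps: transfect HepG2 with multiple reporter transcription units; dose 24 h; isolate RNA, reverse-transcribe, PCR-amplify, label with 6-FAM, digest with HpaI; resolve by capillary electrophoresis. Bidirectional fitting against DMSO baseline.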
# [11] = ATG_TGFb_CIS: Attagene CIS-FACTORIAL HepG2 Assay for human Transforming Growth Factor (TGF) (AID 2282967); details: HepG2 Attagene CIS TGFb reporter, mRNA transcription; actives raise or lower the signal
# In short: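 Transient MRTU transfection of HepG2 (FuGene 6). Dose 24 h. TriZol RNA, oligo(dT) RT, PCR, 6-FAM primer extension, HpaI cut, CE. Bidirectional fit, DMSO = baseline.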
# [12] = ATG_VDRE_CIS: Attagene CIS-FACTORIAL HepG2 Assay for human Vitamin D Receptor Element (VDRE) (AID 2282968); details: HepG2 VDRE cis-reporter transcription, actives raise or lower the signal
# In short: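 HepG2 cells transiently transfected with cis-element reporter units, dosed 24 h; reporter mRNA measured by RT-PCR, 6-FAM labeling, HpaI digestion and capillary electrophoresis. Activity fitted bidirectionally against DMSO baseline.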
# [13] = target: X-box-binding protein 1 (Homo sapiens) (UniProt P17861); assay: ATG_Xbp1_CIS: Attagene CIS-FACTORIAL HepG2 Assay for human X-box Binding Protein 1 (XBP1) (AID 2282972); details: HepG2 XBP1 cis-element reporter, Attagene multiplex; actives raise or lower the signal
# In short: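 HepG2, transient MRTU transfection (cis-promoter driven), 24 h compound exposure. Total RNA → oligo(dT) RT → PCR → 6-FAM labeling → HpaI cut → CE. Bidirectional fit vs DMSO.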
# [14] = ATG_M_19_TRANS: Attagene TRANS-FACTORIAL HepG2 Assay for M19 Transcription Factor (Internal Marker) (AID 2282974; active = hit-call score of the fitted dose curve at least 0.9, where 1 is the maximum); details: HepG2 Attagene TRANS-FACTORIAL M19 internal marker reporter
# In short: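 Fluorescence of 6-FAM-labelled reporter cDNA fragments, separated by capillary electrophoresis, served as the readout. These derived from HepG2 cells carrying transfected GAL4-UAS reporter units after 24 h dosing, with DMSO as negative control.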
# [15] = ATG_GAL4_TRANS: Attagene TRANS-FACTORIAL HepG2 Assay for GAL4 (Internal Marker) (AID 2282976; active = hit-call score of the fitted dose curve at least 0.9, where 1 is the maximum); details: HepG2 Attagene TRANS GAL4 internal marker reporter
# In short: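 Liver HepG2 line bearing multiplexed GAL4-UAS reporter constructs; 24 h chemical treatment. Transcripts were quantified as fluorescent fragments on capillary electrophoresis after RT-PCR and HpaI cut, with activity fitted upward from DMSO.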
# [16] = target: Glucocorticoid receptor (Homo sapiens) (UniProt P04150); assay: ATG_GR_TRANS: Attagene TRANS-FACTORIAL HepG2 Assay for human Glucocorticoid Receptor (GR) (AID 2282978; active = hit-call score of the fitted dose curve at least 0.9, where 1 is the maximum;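 also: activators score as hits since higher reporter transcript over DMSO is fitted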); details: HepG2 Attagene TRANS GR reporter, mRNA transcription
# In short: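 Fluorescent capillary-electrophoresis quantitation of reporter mRNA is the readout, taken 24 h after dosing human HepG2 cells carrying transiently transfected GAL4-UAS reporter units activated by chimeric NR-GAL4 fusions; activity scored as induction over DMSO.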
# [17] = target: Nuclear receptor subfamily 1 group I member 3 (Homo sapiens) (UniProt Q14994); assay: ATG_CAR_TRANS: Attagene TRANS-FACTORIAL HepG2 Assay for human Constitutive Androstane Receptor (CAR) (AID 2282969; active = hit-call score of the fitted dose curve at least 0.9, where 1 is the maximum;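 also: activators raise reporter mRNA above DMSO so AC50 marks induction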); details: HepG2 Attagene TRANS-FACTORIAL CAR reporter
# In short: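 HepG2 cells transiently transfected with multiplexed GAL4-UAS reporter units expressing chimeric NR-Gal4 proteins; compound exposure 24 h. Reporter mRNA measured by RT-PCR, 6-FAM labelling, HpaI digestion and capillary electrophoresis; gain-of-signal fitted against DMSO baseline.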
# [18] = target: Estrogen receptor (Homo sapiens) (UniProt P03372); assay: ATG_ERa_TRANS: Attagene TRANS-FACTORIAL HepG2 Assay for human Estrogen Receptor alpha (ERa) (AID 2282970; active = hit-call score of the fitted dose curve at least 0.9, where 1 is the maximum); details: HepG2 Attagene TRANS ERa GAL4 reporter, mRNA
# In short: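 Multiplexed cell-based reporter format in HepG2: chimeric ERa-Gal4 protein drives GAL4-UAS reporter transcription. Fluorescent reporter mRNA quantified by capillary electrophoresis 24 hours after dosing; endpoint fitted as signal gain against DMSO.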
# Sequence of Transcription factor Sp1 (Homo sapiens) (P08047 whole entry, looked up): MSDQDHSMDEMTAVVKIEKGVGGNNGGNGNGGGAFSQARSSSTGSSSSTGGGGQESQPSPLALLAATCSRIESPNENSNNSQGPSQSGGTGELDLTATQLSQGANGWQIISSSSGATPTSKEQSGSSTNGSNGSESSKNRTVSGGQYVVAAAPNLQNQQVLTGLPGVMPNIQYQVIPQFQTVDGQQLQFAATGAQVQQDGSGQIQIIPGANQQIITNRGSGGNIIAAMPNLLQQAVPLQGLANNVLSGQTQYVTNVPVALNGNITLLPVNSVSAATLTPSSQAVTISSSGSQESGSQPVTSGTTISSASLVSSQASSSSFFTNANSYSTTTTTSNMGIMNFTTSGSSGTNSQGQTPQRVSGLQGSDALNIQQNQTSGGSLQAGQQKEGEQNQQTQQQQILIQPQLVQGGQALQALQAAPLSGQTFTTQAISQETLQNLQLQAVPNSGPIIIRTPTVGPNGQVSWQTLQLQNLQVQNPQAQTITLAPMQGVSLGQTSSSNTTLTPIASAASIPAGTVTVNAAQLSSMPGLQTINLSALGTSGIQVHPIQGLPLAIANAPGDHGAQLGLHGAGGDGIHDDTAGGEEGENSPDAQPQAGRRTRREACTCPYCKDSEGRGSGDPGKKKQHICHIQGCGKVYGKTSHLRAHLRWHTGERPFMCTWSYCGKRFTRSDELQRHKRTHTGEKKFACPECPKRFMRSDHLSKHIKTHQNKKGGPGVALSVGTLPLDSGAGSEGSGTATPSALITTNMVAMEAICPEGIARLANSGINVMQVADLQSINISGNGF
# Sequence of X-box-binding protein 1 (Homo sapiens) (P17861 whole entry, looked up): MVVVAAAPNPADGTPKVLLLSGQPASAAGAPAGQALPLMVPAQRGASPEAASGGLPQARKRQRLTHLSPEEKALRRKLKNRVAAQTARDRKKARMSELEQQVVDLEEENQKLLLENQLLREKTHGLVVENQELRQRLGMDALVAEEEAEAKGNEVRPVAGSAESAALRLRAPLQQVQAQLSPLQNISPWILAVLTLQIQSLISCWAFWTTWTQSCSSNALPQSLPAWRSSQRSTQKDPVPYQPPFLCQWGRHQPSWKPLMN
# Sequence of Signal transducer and activator of transcription 3 (Homo sapiens) (P40763 whole entry, looked up): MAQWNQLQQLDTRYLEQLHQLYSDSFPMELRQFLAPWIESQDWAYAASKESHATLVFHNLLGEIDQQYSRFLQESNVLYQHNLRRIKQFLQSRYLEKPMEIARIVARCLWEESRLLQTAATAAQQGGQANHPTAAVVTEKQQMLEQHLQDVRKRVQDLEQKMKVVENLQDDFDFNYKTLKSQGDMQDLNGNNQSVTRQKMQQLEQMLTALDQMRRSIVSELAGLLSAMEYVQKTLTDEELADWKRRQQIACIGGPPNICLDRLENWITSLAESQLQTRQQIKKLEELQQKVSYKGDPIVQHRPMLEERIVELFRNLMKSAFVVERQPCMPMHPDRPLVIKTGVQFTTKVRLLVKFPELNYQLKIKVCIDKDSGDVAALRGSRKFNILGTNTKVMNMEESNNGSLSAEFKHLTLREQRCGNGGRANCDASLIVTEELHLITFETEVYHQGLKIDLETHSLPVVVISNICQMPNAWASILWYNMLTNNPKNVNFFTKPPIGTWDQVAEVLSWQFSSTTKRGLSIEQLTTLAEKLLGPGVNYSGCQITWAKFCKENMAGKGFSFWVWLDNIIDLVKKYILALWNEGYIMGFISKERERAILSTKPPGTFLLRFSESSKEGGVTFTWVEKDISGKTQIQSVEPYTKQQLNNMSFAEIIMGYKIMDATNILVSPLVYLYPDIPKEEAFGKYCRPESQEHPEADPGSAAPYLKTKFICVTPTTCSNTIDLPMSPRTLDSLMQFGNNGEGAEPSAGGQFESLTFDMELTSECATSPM
# Sequence of Estrogen receptor (Homo sapiens) (P03372 whole entry, looked up, the tested form may be a part): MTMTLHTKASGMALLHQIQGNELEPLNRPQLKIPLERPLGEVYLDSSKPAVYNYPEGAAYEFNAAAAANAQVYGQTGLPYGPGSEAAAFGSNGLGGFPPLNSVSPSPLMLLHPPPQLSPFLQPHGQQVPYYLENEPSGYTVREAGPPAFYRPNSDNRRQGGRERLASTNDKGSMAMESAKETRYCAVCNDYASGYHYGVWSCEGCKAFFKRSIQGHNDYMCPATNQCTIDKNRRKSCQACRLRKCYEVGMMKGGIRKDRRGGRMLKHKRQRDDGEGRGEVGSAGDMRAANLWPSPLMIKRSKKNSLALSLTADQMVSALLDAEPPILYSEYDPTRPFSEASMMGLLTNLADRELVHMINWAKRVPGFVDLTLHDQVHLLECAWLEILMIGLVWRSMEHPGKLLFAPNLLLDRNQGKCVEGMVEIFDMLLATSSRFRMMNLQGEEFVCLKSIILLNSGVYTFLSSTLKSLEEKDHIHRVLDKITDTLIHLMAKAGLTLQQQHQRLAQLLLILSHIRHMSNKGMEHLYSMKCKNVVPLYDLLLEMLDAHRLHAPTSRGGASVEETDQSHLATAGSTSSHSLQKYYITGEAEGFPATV
# Sequence of Glucocorticoid receptor (Homo sapiens) (P04150 whole entry, looked up, the tested form may be a part): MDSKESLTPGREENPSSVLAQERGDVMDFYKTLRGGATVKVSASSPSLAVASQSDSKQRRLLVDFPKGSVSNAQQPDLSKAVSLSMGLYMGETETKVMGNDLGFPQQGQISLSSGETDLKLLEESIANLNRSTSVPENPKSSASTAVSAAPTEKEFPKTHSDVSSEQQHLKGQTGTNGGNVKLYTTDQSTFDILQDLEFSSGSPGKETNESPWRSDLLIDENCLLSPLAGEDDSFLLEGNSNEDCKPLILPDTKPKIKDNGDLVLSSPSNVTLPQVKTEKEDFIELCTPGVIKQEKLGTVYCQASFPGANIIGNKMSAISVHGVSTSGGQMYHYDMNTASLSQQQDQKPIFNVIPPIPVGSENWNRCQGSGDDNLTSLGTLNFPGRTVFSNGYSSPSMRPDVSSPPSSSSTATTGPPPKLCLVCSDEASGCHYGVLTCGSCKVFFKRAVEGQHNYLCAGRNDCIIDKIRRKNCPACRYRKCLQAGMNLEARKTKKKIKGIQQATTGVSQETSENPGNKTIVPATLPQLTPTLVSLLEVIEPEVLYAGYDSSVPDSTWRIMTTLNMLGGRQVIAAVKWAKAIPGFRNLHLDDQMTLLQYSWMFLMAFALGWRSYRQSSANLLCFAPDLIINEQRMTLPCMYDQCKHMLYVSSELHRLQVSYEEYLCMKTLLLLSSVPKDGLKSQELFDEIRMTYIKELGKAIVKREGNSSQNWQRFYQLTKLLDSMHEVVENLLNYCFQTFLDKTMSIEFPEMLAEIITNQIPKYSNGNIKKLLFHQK
# Sequence of Nuclear receptor subfamily 1 group I member 3 (Homo sapiens) (Q14994 whole entry, looked up, the tested form may be a part): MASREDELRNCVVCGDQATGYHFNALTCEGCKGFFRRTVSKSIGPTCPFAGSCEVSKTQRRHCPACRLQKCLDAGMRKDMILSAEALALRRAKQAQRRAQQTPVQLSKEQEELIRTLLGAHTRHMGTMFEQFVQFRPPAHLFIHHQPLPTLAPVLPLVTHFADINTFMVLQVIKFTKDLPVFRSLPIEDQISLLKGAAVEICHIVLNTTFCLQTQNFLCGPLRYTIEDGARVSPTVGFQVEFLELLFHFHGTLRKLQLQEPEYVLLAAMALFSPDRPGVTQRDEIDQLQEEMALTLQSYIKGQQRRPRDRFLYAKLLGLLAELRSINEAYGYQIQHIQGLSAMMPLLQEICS
smiles,measurement,setting,value
CCC12COCN1COC2,outcome,[1],inactive
same,outcome,[2],inactive
same,outcome,[3],inactive
same,outcome,[4],inactive
same,outcome,[5],inactive
same,outcome,[6],inactive
same,outcome,[7],inactive
same,outcome,[8],inactive
same,outcome,[9],inactive
same,outcome,[10],inactive
same,outcome,[11],inactive
same,outcome,[12],inactive
same,outcome,[13],inactive
same,outcome,[14],inactive
same,outcome,[15],inactive
CC(C)(C)C(O)(CCc1ccc(Cl)cc1)Cn1cncn1 (stereo unspecified),AC50,[1],2.45 µM (active)
same,outcome,[2],inactive
same,outcome,[3],inactive
same,outcome,[4],inactive
same,outcome,[5],inactive
same,AC50,[6],1.79 µM (active)
same,outcome,[7],inactive
same,outcome,[8],inactive
same,outcome,[9],inactive
same,outcome,[10],inactive
same,outcome,[11],inactive
same,outcome,[12],inactive
same,outcome,[13],inactive
same,outcome,[14],inactive
same,outcome,[15],inactive
same,outcome,[16],inactive
ClC1=C(Cl)[C@]2(Cl)[C@H]3[C@H]([C@@H]4C=C[C@H]3C4)[C@@]1(Cl)C2(Cl)Cl,AC50,[1],2.06 µM (active)
same,outcome,[2],inactive
same,AC50,[3],25.2 µM (active)
same,outcome,[4],inactive
same,outcome,[5],inactive
same,outcome,[6],inactive
same,outcome,[7],inactive
same,outcome,[8],inactive
same,outcome,[9],inactive
same,outcome,[10],inactive
same,outcome,[11],inactive
same,AC50,[12],11.7 µM (active)
same,outcome,[17],inactive
same,AC50,[18],11.5 µM (active)
same,AC50,[13],33.4 µM (active)
same,outcome,[14],inactive
ClC1=C(Cl)C2(Cl)C3C(Cl)C=CC3C1(Cl)C2(Cl)Cl (stereo unspecified),AC50,[1],7.47 µM (active)
same,outcome,[2],inactive
same,outcome,[3],inactive
same,outcome,[4],inactive
same,AC50,[5],168 µM (active)
same,outcome,[6],inactive
same,outcome,[7],inactive
same,outcome,[8],inactive
same,outcome,[9],inactive
same,outcome,[10],inactive
same,outcome,[11],inactive
same,outcome,[18],inactive
same,outcome,[13],inactive
same,outcome,[16],inactive
